# ABCB6 inh 2: inhibitors of human ABC transporter ABCB6 | K562-ABCB6 porphyrin accumulation, flow cytometry, 1 h; stronger effect = lower value | Q9NP58 | hit rate 0.19% among 360,000 | fluorescence ratio to DMSO, % at 10 µM;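 active = fluorescence ratio to DMSO below 75%, the collection mean minus 3 SD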;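 also: signal is porphyrin accumulated inside mitochondria; 100% equals median channel fluorescence of DMSO control wells; lower ratio means ABCB6 inhibition with less porphyrin fluorescence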
# Granule exo inh: blocks lytic granule exocytosis; inhibition, % at 10 µM; TALL-104 LAMP-1 surface exposure, flow cytometry; cells stimulated with thapsigargin and PMA; hit rate 0.66% among 360,000; AID 651702;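 active = inhibition above about 55%, limit read from the data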
# VLA-4 inh: inhibition in a human VLA-4 binding assay; hit rate 0.2% among 330,000; VLA-4 expressing cells, ligand binding flow cytometry; AID 2557; inhibition, % (about 7 µM as worked out from the volumes in the protocol); in the data active = inhibition above about 50%
# Target sequence (P13612 whole entry, looked up): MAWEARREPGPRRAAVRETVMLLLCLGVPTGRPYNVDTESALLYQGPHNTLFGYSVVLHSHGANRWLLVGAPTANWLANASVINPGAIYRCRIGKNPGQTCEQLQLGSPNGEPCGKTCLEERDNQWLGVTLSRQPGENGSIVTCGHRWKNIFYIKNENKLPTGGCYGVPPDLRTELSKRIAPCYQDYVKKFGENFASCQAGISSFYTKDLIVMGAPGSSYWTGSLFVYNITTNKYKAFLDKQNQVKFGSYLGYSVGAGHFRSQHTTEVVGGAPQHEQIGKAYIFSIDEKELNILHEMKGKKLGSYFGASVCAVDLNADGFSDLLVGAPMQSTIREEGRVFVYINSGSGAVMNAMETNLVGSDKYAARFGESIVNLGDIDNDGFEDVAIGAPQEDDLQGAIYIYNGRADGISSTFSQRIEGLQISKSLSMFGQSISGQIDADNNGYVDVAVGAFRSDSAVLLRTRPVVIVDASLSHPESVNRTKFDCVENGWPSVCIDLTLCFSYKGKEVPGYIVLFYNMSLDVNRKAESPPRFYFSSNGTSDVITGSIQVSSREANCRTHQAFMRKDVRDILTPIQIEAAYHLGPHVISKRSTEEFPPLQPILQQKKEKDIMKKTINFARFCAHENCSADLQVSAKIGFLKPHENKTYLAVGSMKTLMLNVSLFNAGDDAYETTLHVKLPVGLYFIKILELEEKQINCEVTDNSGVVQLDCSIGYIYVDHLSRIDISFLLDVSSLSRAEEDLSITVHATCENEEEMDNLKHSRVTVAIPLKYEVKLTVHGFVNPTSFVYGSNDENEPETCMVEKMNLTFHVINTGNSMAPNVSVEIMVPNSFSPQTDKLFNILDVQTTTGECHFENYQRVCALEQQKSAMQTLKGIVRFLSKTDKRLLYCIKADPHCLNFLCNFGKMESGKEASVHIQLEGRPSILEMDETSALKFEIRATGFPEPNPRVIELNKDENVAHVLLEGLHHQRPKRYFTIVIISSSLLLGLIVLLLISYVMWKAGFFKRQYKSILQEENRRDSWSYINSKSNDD
# CaV13 FRET inh: Primary screen for inhibitors of IQ motif and Ca2+-dependent inactivation inhibitor domain binding in CACNA1D, Förster resonance energy transfer in living cells, …; HEK cells, CFP/YFP FRET ICDI-IQ, plate reader, 10 min; percent FRET-ratio fall versus neutral wells; AID 743397; hit rate 0.098% among 340,000; inhibition, % at 12.3 µM;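 active = mean replicate inhibition of at least 30% and at least 1% of replicates passing that level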;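 also: 0% = median of the neutral control wells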
# An asterisk follows results filed as active; . = no result shown; + = active, no number. This is a sample that favours compounds with a hit; in the whole collection about 1.1% have one here.
SMILES,ABCB6 inh 2,Granule exo inh,VLA-4 inh,CaV13 FRET inh
O=C(N/N=C/c1ccncc1)c1ccccc1OCc1ccc(Br)cc1,100.0,83.4*,-8.1,-13.5
Cc1ccc(C(=O)c2no[n+]([O-])c2C(=O)c2ccc(C)cc2)cc1,67.0*,67.6*,6.2,1.3
O=C(/C=C/c1ccccc1)NNC(=O)C1CC1,65.0*,-1.8,3.2,-6.8
COc1cccc(-c2cc(=O)c3cc(NC(=O)c4ccccc4)ccc3[nH]2)c1,98.0,-0.3,-4.2,-9.1
Cc1ccccc1C(=O)OCC(=O)N(C)c1ccccc1,102.0,-10.8,7.3,-2.7
O=c1[nH][nH]cc1C=Nc1ccccc1O,68.0*,3.6,18.6,-6.1
CCn1c2ccccc2nc2cc3c(cc21)c(Cl)c(=O)c1ccccc13,102.0,118.6*,.,-6.5
CC(=O)Cn1cnc2c(sc3nc(C)cc(C)c32)c1=O,104.0,-6.1,-5.5,-1.1
COC(=O)[C@]12C[C@H](CC(=O)N3CCC(c4ccccc4)CC3)C(=O)N(Cc3ccccc3)C1=C[C@H](C(C)C)O[C@@H]2C1CC1,.,.,.,-8.4
O=C1c2ccccc2-c2onc3ccc(NCc4ccco4)c1c23,336.0,55.9*,-356.0,.
Cc1cc(C)c(S(=O)(=O)/N=C2/C=C(SCC(=O)O)C(=O)c3ccccc32)cc1C,139.0,78.9*,.,.
COc1cccc(C(=O)N[C@@H](CC(C)C)C(=O)N2CCC[C@H]2C(=O)NCc2ccccc2)c1,.,.,.,-11.2
COc1cc(C=C2C(=O)C=CC2=O)ccc1O,113.0,82.6*,.,-9.9
CN(C)c1cccc2c(S(=O)(=O)NC(=O)[C@H]3O[C@@H](n4ccc(=O)[nH]c4=O)[C@H](O)[C@@H]3O)cccc12,.,.,.,-4.2
COc1cccc2[nH]c3c(N4CCCCC4)ncnc3c12,89.0,69.4*,4.2,-8.6
Cc1cccc(N(C(=O)c2snc(C(N)=O)c2N)C(C(=O)NCC2CCCO2)c2ccc(N(C)C)cc2)c1C (stereo not given),95.0,66.0*,11.6,-5.0
O=C(NCc1ccccc1)[C@H]1CCCN1C(=O)[C@H]1CCCN1C(=O)c1cccc(F)c1,.,.,.,-4.2
O=C(NS(=O)(=O)c1ccc(Cl)s1)c1ccccc1,102.0,-1.7,0.5,46.2*
O=C(/C(=C/c1ccc(Cl)cc1)c1nc2ccccc2[nH]1)c1cccs1,109.0,96.3*,17.9,.
CCn1nc([N+](=O)[O-])c(C(C#N)c2nc3cc(C(F)(F)F)ccc3s2)c(Cl)c1=O (stereo not given),170.0,83.2*,-10.2,-5.9
CCCN1C(=O)S/C(=C\c2ccc(N3CCOCC3)o2)C1=O,100.0,80.9*,-14.8,-4.6
O=C1/C(=C/c2ccccc2O)SC(=S)N1Cc1cccnc1,84.0,58.2*,-4.8,-19.3
CCOC(=O)/C(=C\c1cccnc1)C(=O)c1cc(C(C)=O)c(Nc2ccccc2)s1,89.0,59.9*,20.3,.
CN(C(=O)COc1ccccc1C(=O)NCCOc1ccccc1)c1ccccc1,86.0,67.0*,1.4,-16.2
Cn1c(=N)c(S(=O)(=O)c2ccc(F)cc2)cc2c(=O)n3ccccc3nc21,98.0,1.7,3.4,1.2
SMILES,ABCB6 inh 2,Granule exo inh,VLA-4 inh,CaV13 FRET inh
N/C(=N\OS(=O)(=O)c1ccc(Br)cc1)c1ccncc1,63.0*,-0.2,4.2,-3.0
O=C(N[C@H](C(=O)N1CCC[C@H]1C(=O)NCc1ccccc1)C1CCCCC1)c1ccc(Cl)c(Cl)c1,.,.,.,-9.8
O=C(Nc1ccccc1N1CCCCC1)c1cc(S(=O)(=O)N2CCOCC2)ccc1Cl,88.0,-7.2,8.0,-7.1
O=C1/C(=C\c2ccccc2)CN(C(=O)CCN2CCCCC2)C/C1=C/c1ccccc1,105.0,83.2*,.,-10.1
O=P(c1ccccc1)(c1ccccc1)C(O)c1ccccn1 (stereo not given),100.0,10.6,-5.5,-10.1
C[C@H](O)[C@@H]1C(=O)N2CCc3c([nH]c4c(-c5ccccc5)cccc34)[C@@H]2C[C@@H]1N(C)C(=O)OCc1ccccc1,.,.,.,-4.4
CC1CC(C)CN(CCCNC(=O)CCC(=O)N2CC(C)Oc3ccccc32)C1 (stereo not given),100.0,-1.2,-8.2,38.4*
CCNc1ccc2noc3c2c1C(=O)c1ccccc1-3,122.0,-1.1,-254.8,.
Nn1c(SCC(=O)N2CCCC2)nnc1-c1cccs1,80.0,-11.4,.,32.9*
COc1ccc(-c2nnn3c2C2c4cc(-c5cccc(F)c5)ccc4CCN2C(=O)C3)cc1 (stereo not given),.,.,.,-4.7
COc1ccccc1N(C(C)=O)C1=C(Cl)C(=O)c2ccccc2C1=O,97.0,60.5*,.,-6.4
CCCn1c(SCC(=O)Nc2ccccc2OC)nnc1-c1ccco1,101.0,-2.0,6.6,-18.0
COCC(C)NC(=O)CCS(=O)(=O)c1nc(-c2ccc(OC)cc2)cc(C(F)(F)F)n1 (stereo not given),119.0,77.5*,6.4,.
CC(=O)c1cccc(-c2ccnc3c2CC(C(=O)NCc2ccccc2)O3)c1 (stereo not given),99.0,2.5,.,-8.0
Cc1nc2c(N=Nc3ccccc3F)c(N)nn2c(N)c1C#N,92.0,0.4,-3.9,4.4
O=C1c2ccccc2C(=O)c2c([N+](=O)[O-])ccc(O)c21,106.0,59.4*,-8.8,9.0
O=C(Nc1cc(S(=O)(=O)N2CCOCC2)ccc1N1CCOCC1)c1ccccc1F,98.0,1.0,-1.7,-6.1
COC(=O)[C@]12C[C@H](CC(=O)N3CCN(C(=O)C4CC4)CC3)C(=O)N(Cc3ccccc3)C1=C[C@H](C(C)C)O[C@@H]2C1CC1,.,.,.,-5.8
C#CCOc1ccc(C2C(C#N)=C(N)Oc3cc(O)ccc32)cc1 (stereo not given),127.0,-1.6,4.5,+
CN(c1ccccc1)c1nc(N)c([N+](=O)[O-])c(Nc2ccccc2F)n1,101.0,75.6*,-1.2,-20.7
Cc1ccc(/C=C/C(=O)N2CC(C)CC(C)C2)o1 (stereo not given),104.0,102.5*,-2.3,-0.2
S=c1[nH]c2ccc(Cc3ccc4[nH]c(=S)[nH]c4c3)cc2[nH]1,106.0,-0.1,5.6,41.7*
O=C(C(=O)N1CCC(CNS(=O)(=O)Cc2ccccc2)CC1)c1cccs1,.,.,.,-11.5
Cc1c(CCOC(=O)c2ccccc2)sc[n+]1CC(=O)c1ccc(Br)cc1,98.0,94.6*,4.5,.
Cc1c(C(=O)NCc2cccc([N+](=O)[O-])c2)sc(=O)n1Cc1cccc(F)c1,103.0,11.6,.,63.0*
SMILES,ABCB6 inh 2,Granule exo inh,VLA-4 inh,CaV13 FRET inh
COc1ccc(NC(=O)C2CCC(CNS(=O)(=O)c3cccs3)CC2)cc1 (stereo not given),98.0,-1.4,-9.7,31.3*
O=C(CCS(=O)(=O)c1ccccc1)N(CCCN1CCOCC1)c1nc2c(F)cccc2s1,106.0,29.4,-8.8,-4.9
COc1ccccc1CCn1cnc(-c2cccc(Cl)c2)c1CC(C)C,.,.,.,-4.2
CCOC(=O)C1(Cc2ccccc2)C(=O)Nc2ccccc21 (stereo not given),100.0,-1.9,4.5,-4.3
N#CC1=C(N)NC(=S)C(C(N)=O)C1c1ccc(Cl)cc1Cl (stereo not given),101.0,99.4*,25.0,-4.3
c1cncc(Oc2ccc(NCCc3c[nH]c4ccccc34)cc2)c1,.,.,.,-5.3

# Screening results as filed in PubChem.
